Reference: PubChem BioAssay AID2414 (Southern Research Specialized Biocontainment Screening …, 2010)
Results with a measured potency or affinity are listed apart. The source made the active and inactive calls. How the calls were made is not given here.

test: cytotoxicity of synthesized analogs in Vero 76, SAR follow-up, cytotoxicity control for West Nile virus antiviral project, Vero 76 cells (AID 2414); details: Vero 76 cells viability, cytotoxicity CC50; series mostly up to 66.6 µM

Structure (SMILES) | outcome
CCCN(C(=O)c1ccccc1Cl)c1nc(-c2ccc(OC)cc2)cs1 | inactive
OC1c2c(F)cccc2N=C2CCCN21 (centres undefined) | inactive
COc1ccc(Cn2nc(C)cc2OC(=O)c2ccccc2)cc1 | inactive
CC1CC(C)CN(C(=O)CSc2nc3ccccc3c(=O)n2-c2ccc(F)cc2)C1 (centres undefined) | inactive
OC1c2cc(Br)ccc2N=C2CCCCN21 (centres undefined) | inactive
OC1c2cc(Cl)cc(Cl)c2N=C2CCCN21 (centres undefined) | inactive
O=c1c2cccc(Cl)c2nc2n1CCC2 | inactive
O=C(CSc1nc2cccc(F)c2c(=O)n1-c1ccccc1)Nc1ccc2c(c1)CCC2 | inactive
CC1(O)c2cc(Br)ccc2N=C2CCCN21 (centres undefined) | inactive
COc1ccc(-c2csc(N(C)C(=O)c3ccccc3Cl)n2)cc1 | inactive
Cc1cc(OC(=O)c2c(F)cccc2F)n(Cc2ccccc2)n1 | inactive
COc1ccc(NC(=O)CSc2nc3ccccc3c(=O)n2-c2ccc(F)cc2)cc1 | inactive
OC1c2c(F)cccc2N=C2CCCCN21 (centres undefined) | inactive
CCCCN(C(=O)c1ccccc1Cl)c1nc(-c2ccc(OC)cc2)cs1 | inactive
Cc1cccc2c(=O)n3c(nc12)CCC3 | inactive
COc1ccc(-c2csc(N(Cc3ccccc3)C(=O)c3ccccc3Cl)n2)cc1 | inactive
O=C(CSc1nc2ccccc2c(=O)n1-c1ccc(F)cc1)Nc1ccc2c(c1)OCCO2 | inactive

Structure (SMILES) | outcome
Cc1cccc2nc3n(c(=O)c12)CCC3 | inactive
OC1c2c(F)cccc2N=C2CCCCCN21 (centres undefined) | inactive
O=[N+]([O-])c1ccc2c(c1)C(O)N1CCCC1=N2 (centres undefined) | inactive
COc1ccc(-c2csc(N(CCCBr)C(=O)c3ccccc3Cl)n2)cc1 | inactive
COc1ccc(Cn2nc(C)cc2OC(=O)c2c(F)cccc2F)cc1 | inactive
COc1ccccc1NC(=O)CSc1nc2ccccc2c(=O)n1-c1ccc(F)cc1 | inactive
O=c1c2c(F)cccc2nc2n1CCC2 | inactive
Cc1ccc2nc3n(c(=O)c2c1)CCC3 | inactive
O=c1c2cc([N+](=O)[O-])ccc2nc2n1CCC2 | inactive
Nc1ccc2nc3n(c(=O)c2c1)CCC3 | inactive
OC1c2cc(I)ccc2N=C2CCCN21 (centres undefined) | inactive
O=c1c2cc(Cl)cc(Cl)c2nc2n1CCC2 | inactive
CC(=O)Nc1ccc2nc3n(c(=O)c2c1)CCC3 | inactive
COc1ccc(Cn2nc(C)cc2OC(=O)c2c(F)ccc(C)c2F)cc1 | inactive
O=c1c2cc(I)ccc2nc2n1CCC2 | inactive
O=C(CSc1nc2ccccc2c(=O)n1-c1ccc(F)cc1F)Nc1ccc(N2CCOCC2)cc1 | inactive
O=C(CSc1nc2ccc(F)cc2c(=O)n1-c1ccccc1)Nc1ccc2c(c1)CCC2 | inactive
